The record followed here is PubChem BioAssay AID488893 (Broad Institute, 2010).

Entries with a potency or affinity are not part of this list. Unmarked numbers belong to inactive results.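 Rule for the calls: active = falling signal whose fitted half-maximal dose is at most ten times the top valid tested dose; inconclusive = flat curve with 30 to 70% inhibition, or poor fit; inactive = the rest, including changes in the wrong direction.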

This assay can be described thus: single-agent antifungal toxicity in C. albicans – CaCi-2 strain, Alamar Blue, dry powder, set 2, counter-screen for antifungal drug resistance project, dose response (AID 488893). The settings on record: C. albicans CaCi-2 (fluconazole-resistant clinical isolate) growth, Alamar Blue fluorescence, 48 h; series mostly up to 26 µM; activity change, negative = inhibition: at the top concentration.
Consider `O=C(c1ccc(Cl)cc1)C1CCN(c2ccnc3cc(Cl)ccc23)CC1`, for which the “activity change, negative = inhibition” value was -5.65%.
To `O=C(C1CCCCC1)N1CCN(c2ccnc3cc(Cl)ccc23)CC1` belongs -8.06%.
Take `CC(C)CC(=O)N1CCN(c2ccnc3cc(Cl)ccc23)CC1`: the “activity change, negative = inhibition” value was 11%.
For the compound `O=C(c1ccccc1Cl)N1CCN(c2ccnc3cc(Cl)ccc23)CC1`, the “activity change, negative = inhibition” value was 12.5%.
As for `COc1ccc2c(N3CCN(C(=O)c4ccc(Cl)cc4)CC3)ccnc2c1`, the figure is -0.767%; as for `N#Cc1ccc(N2CCN(C(=O)c3ccc(Cl)cc3)CC2)nc1`, 16.7%; as for `O=C(c1ccc(Cl)cc1)N1CCN(c2ncnc3nc[nH]c23)CC1`, -10.8%.
As for `O=C(c1ccc(Cl)cc1)N1CCCN(c2ccnc3cc(Cl)ccc23)CC1`, the figure is 2.42%; as for `O=C(c1ccc(Cl)cc1)N1CCN(c2ccnc3ccccc23)CC1`, -9.45%; as for `CCCC(=O)N1CCN(c2ccnc3cc(Cl)ccc23)CC1`, -11.4%.
As for `O=C(c1ccc(Cl)cc1)N1CCN(c2cccnc2)CC1`, the figure is -12.4%.
Take `O=C(O)Cn1nc(-c2ccccc2)c2ccccc21`: the “activity change, negative = inhibition” value is 8.12%.
To `O=C(c1ccc(Cl)cn1)N1CCN(c2ccnc3cc(Cl)ccc23)CC1` belongs -4.37%.
For the compound `CC1CN(c2ccnc3cc(Cl)ccc23)CCN1C(=O)c1ccc(Cl)cc1` (stereo unspecified), the “activity change, negative = inhibition” value is -12.6%.
`O=C(C1CCC1)N1CCN(c2ccnc3cc(Cl)ccc23)CC1`: the “activity change, negative = inhibition” value was 44.9%.
As for `O=C(C1CCCC1)N1CCN(c2ccnc3cc(Cl)ccc23)CC1`, the figure is 3.43%; as for `COc1cccc2c(N3CCN(C(=O)c4ccc(Cl)cc4)CC3)cc(C)nc12`, 5.94%.
As to `O=C(c1ccc(Cl)cc1)N1CCN(c2ccnc3cc(Cl)ccc23)CC1`, the “activity change, negative = inhibition” value is -17.5%.
To `O=C(c1ccc(Cl)cc1)N1CCN(c2ccccn2)CC1` belongs -10.9%; to `Clc1ccc2c(N3CCNCC3)ccnc2c1`, 10.6%; to `CC(C)C(=O)N1CCN(c2ccnc3cc(Cl)ccc23)CC1`, 32.7%.
As for `O=C(c1cccc(Cl)c1)N1CCN(c2ccnc3cc(Cl)ccc23)CC1`, the figure is -12.1%; as for `O=C(Nc1ccc(Cl)cc1)N1CCN(c2ccnc3cc(Cl)ccc23)CC1`, -20.1%; as for `O=C(c1ccc(Cl)cc1)N1CCNCC1`, 25.8%.
As for `Cc1cc(N2CCN(C(=O)c3ccc(Cl)cc3)CC2)c2ccc(F)cc2n1`, the figure is 19.2%; as for `Cc1cc(N2CCN(C(=O)c3ccc(Cl)cc3)CC2)c2ccccc2n1`, 0.168%.
In the case of `COc1ccnc(N2CCN(C(=O)c3ccc(Cl)cc3)CC2)c1`, the “activity change, negative = inhibition” value is -5.09%.
As for `O=C(c1ccc(Cl)cc1)N1CCN(c2ncnc3ccccc23)CC1`, the figure is 19.6%; as for `O=C(c1ccc(Cl)nc1)N1CCN(c2ccnc3cc(Cl)ccc23)CC1`, -11.7%.
To `O=C(c1ccc(Cl)cc1)N1CCN(c2ccncc2)CC1` belongs 29.5%.
To `O=C(c1ccc(Cl)cc1)N1CCN(c2ccnc3ccc(Cl)cc23)CC1` belongs -11.8%.
